PubChem BioAssay (NCI)
“And” between values parts separate entries of the source, which are not always exact repeats. Equal entries are not always repeated. About 79,000 compounds went through this panel and 15% of them were active in at least one assay; those are over-represented in the sample as a whole. Unmarked numbers belong to inactive results. The source made the active and inactive calls. No stated cut-off is given here; in the data, active means growth inhibition above about 70%; inactive means the rest.

Assay: NCI Yeast Anticancer Drug Screen. Data for the wt1 strain (AID 149);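 further: 0% = growth of vehicle-treated wt1 cultures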
Conditions: S. cerevisiae wt1 strain (SPY 50644) growth inhibition, stronger effect = higher value
Procedure: Growth inhibition of yeast strains with defined genetic alterations is measured as a screen for potential anti-cancer activity. Selected strains with alterations in DNA damage repair or cell cycle control were exposed to compounds and growth inhibition was measured relative to vehicle treated controls. The strain used in this assay is wt1

SMILES | growth inhibition (at 1.2 µM) | growth inhibition (at 3.7 µM) | growth inhibition (at 11.0 µM) | growth inhibition (at 33.0 µM) | growth inhibition (at 100.0 µM)
O=C1c2ccccc2C(=O)C1C(c1ccc(F)cc1)C1C(=O)c2ccccc2C1=O | 9% | 10% | 7% | 18% | 85% (active)
CCOC(=O)/C(O)=C(/C=N/C(=S)Nc1c(CC)cccc1CC)C(=O)OCC | -31% | -7% | 2% | 21% | 33%
COc1ccc2[nH]c3c(C)c4cc[n+](C)cc4c(C)c3c2c1 | 18% and 15% | 45% and 16% | 45% and 26% | 43% and 41% | 43% and 63%
Cc1nc2ccccc2c(=O)n1NC(=O)c1ccc(CS)cc1 | 8% | 1% | 4% | 17% | 96% (active)
c1ccc(N/N=C2\CC(c3ccccc3)Oc3ccccc32)cc1 (stereo not given) | -1% | 0% | -3% | -2% | -2%
O=C(CCC(=O)c1ccc(O)cc1)Oc1ccc(O)cc1 | -2% | 2% | -2% | -2% | 1%
Cc1ccc(Nc2n[nH]c(=S)s2)cc1C | -23% | -22% | -19% | 1% | 81% (active)
[Cl][Pt+2][Cl].[NH-]CC1(C[NH-])CCCCC1 | -67% | -17% | 99% (active) | 99% (active) | 98% (active)
